Source: the supplement of paper PMC9023506
Counter-ions that a name gives are not always drawn.

Test system: Danio rerio larvae (5 dpf)
Experiment: startle response to 20-s acoustic pulses, difference vs DMSO (percentage points (treated minus DMSO)); higher = more of the behaviour than the DMSO vehicle control
Details: 10 µM; exposure time: 3 h pre-incubation + 3 h imaging
Outline: (§1)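 Five-days-post-fertilisation wild-type zebrafish larvae were held in 96-well ProxiPlates and exposed to each library drug at a final 10 µM, diluted 1000× from DMSO stocks into egg water, with 48 larvae per drug. Exposure lasted 3 h before and 3 h during imaging at 28.5 °C, with images taken every 6 s across a 3-h program of rest, moving coloured lines and acoustic pulses. An ImageJ macro scored movement and upper-half location, and each behaviour score is the treated-group mean minus the vehicle-group mean, expressed in percentage points.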

Row | Compound | startle response to 20-s acoustic pulses
1 | CS(=O)(=O)CCNCc1ccc(-c2ccc3ncnc(Nc4ccc(OCc5cccc(F)c5)c(Cl)c4)c3c2)o1 [Lapatinib] | -0.481
2 | CCC(=O)O[C@]1(C(=O)SCF)[C@H](C)C[C@H]2[C@@H]3C[C@H](F)C4=CC(=O)C=C[C@]4(C)[C@@]3(F)[C@@H](O)C[C@@]21C [Fluticasone propionate] | -3.1
3 | CN(C)CC/C=C1/c2ccccc2COc2ccc(CC(=O)O)cc21 [Olopatadine hydrochloride] | 0.514
4 | CC(C)COCC(CN(Cc1ccccc1)c1ccccc1)N1CCCC1 (stereo not drawn) [Bepridil hydrochloride] | -5.17
5 | COC(c1ccccc1)(c1ccccc1)[C@H](Oc1nc(C)cc(C)n1)C(=O)O [Ambrisentan] | 5.96
6 | COc1ccc(-c2ccc3cc(C(=O)O)ccc3c2)cc1C12CC3CC(CC(C3)C1)C2 [Adapalene] | 0.11
7 | CC(CCc1ccc(O)cc1)NCCc1ccc(O)c(O)c1 (stereo not drawn) [Dobutamine hydrochloride] | 2.42
8 | Clc1ccc(COC(Cn2ccnc2)c2ccc(Cl)cc2Cl)c(Cl)c1 (stereo not drawn) [Miconazole nitrate] | 4.56
9 | OCCN1C[C@H](O)[C@@H](O)[C@H](O)[C@H]1CO [Miglitol] | -1.17
10 | CC(C)[C@H]1CC[C@H](C(=O)N[C@H](Cc2ccccc2)C(=O)O)CC1 [Nateglinide] | 3.57
11 | COc1ccc(Cl)cc1C(=O)NCCc1ccc(S(=O)(=O)NC(=O)NC2CCCCC2)cc1 [Glibenclamide] | 6.49

Test system: Danio rerio larvae (5 dpf)
Experiment: optomotor response to fast red moving lines, difference vs DMSO (percentage points (treated minus DMSO)); higher = more of the behaviour than the DMSO vehicle control
Details: 10 µM; exposure time: 3 h pre-incubation + 3 h imaging
Outline: as §1

Row | Compound | optomotor response
12 | CS(=O)(=O)CCNCc1ccc(-c2ccc3ncnc(Nc4ccc(OCc5cccc(F)c5)c(Cl)c4)c3c2)o1 [Lapatinib] | -0.638
13 | Cc1cc(C2CCCCC2)n(O)c(=O)c1 [Ciclopirox] | 3.21
14 | Brc1c(NC2=NCCN2)ccc2nccnc12 | 16.1
15 | CNC(=O)c1ccccc1Sc1ccc2c(/C=C/c3ccccn3)n[nH]c2c1 [Axitinib] | -2.38
16 | C[C@]12CC[C@@H]3c4ccc(O)cc4C[C@@H](CCCCCCCCC[S+]([O-])CCCC(F)(F)C(F)(F)F)[C@H]3[C@@H]1CC[C@@H]2O (stereo partly drawn) | 3.52
17 | CCCCCCCN(CC)CCCC(O)c1ccc(NS(C)(=O)=O)cc1 (stereo not drawn) [Ibutilide hemifumarate] | 3.06
18 | CN1CCN(CCCN2c3ccccc3Sc3ccc(Cl)cc32)CC1 [Prochlorperazine dimaleate] | 2.92
19 | Clc1ccc(COC(Cn2ccnc2)c2ccc(Cl)cc2Cl)c(Cl)c1 (stereo not drawn) [Miconazole nitrate] | -18.6
20 | OCCN1C[C@H](O)[C@@H](O)[C@H](O)[C@H]1CO [Miglitol] | -3.78
21 | CO[C@H]1/C=C/O[C@@]2(C)Oc3c(C)c(O)c4c(O)c(c5c(nc6cc(C)ccn65)c4c3C2=O)NC(=O)/C(C)=C\C=C\[C@H](C)[C@H](O)[C@@H](C)[C@@H](O)[C@@H](C)[C@H](OC(C)=O)[C@@H]1C [Rifaximin] | -3.87
22 | N#Cc1ccc(C(c2ccc(C#N)cc2)n2cncn2)cc1 [Letrozole] | 4.75
23 | Nc1nc2[nH]cc(CCc3ccc(C(=O)N[C@@H](CCC(=O)O)C(=O)O)cc3)c2c(=O)[nH]1 [Pemetrexed] | -14.2
